In PubChem BioAssay (NCI):
The panel holds about 83,000 compounds, 20% with a hit somewhere; the sample as a whole holds those more often.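 How to read the values: 0–100, growth inhibition (40 = 60% inhibited); 0, no net growth; -100 to 0, cell death (-40 = 40% of starting cells died; -100 = all dead).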 Values without a mark were called inactive. Active and inactive are the calls of the source. The calls were made as follows: active = growth percent below 10; inactive = the rest.

tested on: HL-60(TB) leukemia; test: NCI-60 one-dose screen, 48 h (100 = growth as untreated, 0 = no growth, -100 = all killed); conditions: 10 µM unless noted

| Structure (SMILES) | growth |
| --- | --- |
| Cn1nc(C(C)(C)C)cc1NC(=O)Cc1ccc(/C=C2\C(=O)Nc3ccccc32)cc1 | 48.2% |
| O=c1[nH]c(O)c(/C=C2/C=Nc3ccccc32)[nH]1 | 35.4% |
| c1cc2ccc3cc2cc1CNCCOCCNCc1ccc2ccc(cc2c1)CNCCOCCNC3 | 15.9% |
| C=C1C(=O)O[C@H]2[C@H]1CC/C(COC(=O)NCCc1c[nH]c3ccc(Cl)cc13)=C\CC[C@@]1(C)O[C@@H]21 | -26.2% (active) |
| COc1cccc(-c2nc3sccn3c2-c2ccnc(NCCNS(=O)(=O)c3ccc(C(F)(F)F)cc3)c2)c1 | 14.9% |
| O=C(Nc1cc(-c2ccccc2)[nH]n1)c1ccc(Cl)cc1 | 42.1% |
| COc1cc(-c2n[nH]nc2-c2ccc3c(c2)OCCO3)cc(OC)c1OC | -5.41% (active) |
| O=S(=O)(NCCCNc1nccc(-c2c(-c3cccc(F)c3)nc3sccn23)n1)c1cccc2ccccc12 | 53.9% |
| CN(C)CCCNc1nn2c(=O)c3ccccc3nc2c2ccccc12 | 26.9% |
| COC1=C(OC)C(=O)C(CCCCCCCCCCO)=C(C)C1=O | 76.8% |
| Clc1ccc2nc(-c3ccc(-c4ccc(/C=N/NC5=NCCN5)cc4)s3)cn2c1 | 98.1% |
| O=C(Nc1ccc(Nc2ccncc2)cc1)c1ccc(C(=O)Nc2ccc(Nc3ccncc3)cc2)cc1 | 23% |
| O=C(c1ccc(Cl)cc1)c1no[n+]([O-])c1C(=O)c1ccc(Cl)cc1 | -27.9% (active) |
| COC(=O)c1c[n+]([O-])ccc1OC | 106% |
| CCOc1ccc(/C=C(\C#N)c2cc3ccccc3[nH]2)cc1 | 43.7% |
| Cc1ccc(NCN2C(=O)c3ccccc3C2=O)c(C)n1 | 97.8% |
| CC(=O)c1cccs1 | 130% |
| Cn1/c(=N\N=C\c2ccccc2OCCO)sc2ccccc21 | 92.5% |
| O=c1oc2c(cc1-c1ccc([N+](=O)[O-])cc1)C(O)Oc1ccccc1-2 (configuration not stated) | 71.9% |
| Cc1ccc2c(c1)C(C)Cc1c(N(C)C)ncnc1N2C (configuration not stated) | -5.91% (active) |
| Nc1nc2c(c(-c3nc(N)nc4c3CCc3ccccc3-4)n1)CCc1ccccc1-2 | 105% |
| CNc1ccc2c(c1)c1ccccc1n2C | 93.7% |
| c1cc(CNC23CC4CC(CC(C4)C2)C3)cc(C[N+](Cc2cccc(CNC34CC5CC(CC(C5)C3)C4)c2)(Cc2cccc(CNC34CC5CC(CC(C5)C3)C4)c2)Cc2cccc(CNC34CC5CC(CC(C5)C3)C4)c2)c1 (configuration not stated) | -29.5% [42 µM] (active) |
| c1ccc(-c2nn(-c3ccccc3)[n+](-c3cccc4ccccc34)n2)cc1 | -25.8% (active) |
| N#Cc1c(-c2cccc(Cl)c2)cc(-c2cccc(Cl)c2)[nH]c1=O | -11.9% (active) |
| COc1cc(-c2nc3sccn3c2-c2ccnc(NCCNS(=O)(=O)c3ccc(F)cc3)n2)ccc1F | -17.4% (active) |
| COc1ccc(C2=NN(C(=O)c3ccc(S(C)(=O)=O)cc3)C(c3ccc(OC)c(OC)c3)C2)c(OC)c1 (configuration not stated) | 69% |
